Measurements published in PubChem BioAssay AID1159580 (chemical genetic matrix, 2015).
“And” between values parts separate entries of the source, which are not always exact repeats. Equal values may be shown once. Among all 5,500 compounds or so, about 2,000 (36%) were called active. Inconclusive results (about 18%) are left out. No stated cut-off is given here; in the data, active means normalized growth mostly below about 0.91 (no sharp cut-off); inconclusive means no clear call, values can overlap the other calls; inactive means mostly above about 0.92. Some of the results follow.

Test: chemical genetic growth profiling, strain panel (AID 1159580);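 further: tested at 20 µM; growth read once vehicle control cultures reached saturation at 30 °C; 1 = growth at the plate median or of vehicle wells; lower values mean less growth of the strain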
Conditions: S. cerevisiae deletion strains, growth OD

Measured: normalized growth

CC(CN(C)C)CN1c2ccccc2Sc2ccccc21 (configuration not stated)
inactive: locus YAL013W, strain DEP1, active compounds read low 0.993 | locus YAL021C, strain ccr4, active compounds read low 0.99 | locus YAL026C, strain drs2, active compounds read low 0.951 | locus YAL030W, strain snc1, active compounds read low 1.02 | locus YBL061C, strain skt5, active compounds read low 1.02 | locus YBR009C, strain hhf1, active compounds read low 1.02 | locus YBR023C, strain chs3, active compounds read low 1.02 | locus YBR171W, strain sec66, active compounds read low 1.04 | locus YBR229C, strain ROT2, active compounds read low 0.992 | locus YBR231C, strain swc5, active compounds read low 1.03 | locus YBR279W, strain paf1, active compounds read low 1.02 | locus YCL011C, strain gbp2, active compounds read low 1.02 | locus YCL016C, strain dcc1, active compounds read low 1.01 | locus YCL029C, strain bik1, active compounds read low 0.989 | locus YCL061C, strain MRC1, active compounds read low 1.02 | locus YCL069W, strain vba3, active compounds read low 1.02 | locus YCR088W, strain abp1, active compounds read low 1.02 | locus YDL005C, strain med2, active compounds read low 1.02 | locus YDL035C, strain GPR1, active compounds read low 0.985 | locus YDL040C, strain nat1, active compounds read low 1.01 | locus YDL074C, strain BRE1, active compounds read low 0.933 | locus YDL101C, strain DUN1, active compounds read low 0.985 | locus YDL134C, strain PPH21, active compounds read low 0.979 | locus YDL185W, strain tfp1, active compounds read low 0.974 | locus YDL192W, strain arf1, active compounds read low 0.998 | locus YDR001C, strain nth1, active compounds read low 1.01 | locus YDR069C, strain doa4, active compounds read low 1.01 | locus YDR101C, strain arx1, active compounds read low 0.988 | locus YDR150W, strain NUM1, active compounds read low 1.01 | locus YDR159W, strain sac3, active compounds read low 1.03 | locus YDR162C, strain NBP2, active compounds read low 0.991 | locus YDR195W, strain ref2 1.13 | locus YDR297W, strain sur2, active compounds read low 1.01 | locus YDR318W, strain mcm21, active compounds read low 0.974 | locus YDR334W, strain swr1, active compounds read low 1.02 | locus YDR335W, strain msn5, active compounds read low 1.02 | locus YDR388W, active compounds read low 0.966 | locus YDR392W, strain spt3, active compounds read low 1.07 | locus YDR502C, strain sam2, active compounds read low 0.99 | locus YEL003W, strain gim4, active compounds read low 0.988 | locus YEL037C, strain rad23, active compounds read low 1.01 | locus YEL061C, strain CIN8 (second series), active compounds read low 1.02 | locus YEL061C, strain CIN8, active compounds read low 0.994 | locus YER015W, strain faa2, active compounds read low 1.03 | locus YER016W, strain bim1, active compounds read low 1.02 | locus YER110C, active compounds read low 0.999 | locus YER111C, strain swi4, active compounds read low 1.03 | locus YER155C, strain BEM2 (second series), active compounds read low 1.04 | locus YER155C, strain BEM2, active compounds read low 0.99 | locus YER167W, strain BCK2, active compounds read low 0.997 | locus YFR010W, strain ubp6, active compounds read low 0.985 | locus YGL078C, strain dbp3, active compounds read low 0.986 | locus YGL086W, strain mad1, active compounds read low 0.991 | locus YGL167C, strain pmr1, active compounds read low 1.03 | locus YGL173C, strain kem1, active compounds read low 1.03 | locus YGL227W, strain vid30, active compounds read low 1.02 | locus YGL240W, strain doc1, active compounds read low 1.03 | locus YGL248W, strain PDE1, active compounds read low 0.995 | locus YGL253W, strain hxk2, active compounds read low 1.02 | locus YGR078C, strain PAC10, active compounds read low 0.958 | locus YGR135W, strain pre9, active compounds read low 0.944 | locus YGR229C, strain SMI1, active compounds read low 0.911 | locus YGR252W, strain gcn5, active compounds read low 0.917 | locus YHR013C, strain ard1, active compounds read low 1.04 | locus YHR027C, strain rpn1, active compounds read low 1.05 | locus YHR030C, strain SLT2, active compounds read low 0.983 and 1 | locus YHR079C, strain IRE1 (second series), active compounds read low 0.985 | locus YHR079C, strain IRE1, active compounds read low 0.993 | locus YHR094C, strain hxt1, active compounds read low 0.993 | locus YHR129C, strain ARP1, active compounds read low 0.989 | locus YHR142W, strain chs7, active compounds read low 1.01 | locus YHR200W, strain rpn10, active compounds read low 0.988 | locus YIL066C, strain RNR3, active compounds read low 0.972 | locus YIL073C, strain SPO22, active compounds read low 0.991 | locus YIL125W, strain kgd1, active compounds read low 0.996 | locus YIR030C, strain dcg1, active compounds read low 0.989 | locus YJL092W, strain hpr5, active compounds read low 1.01 | locus YJL095W, strain BCK1 (second series), active compounds read low 1.01 | locus YJL095W, strain BCK1, active compounds read low 0.861 and 1 | locus YJL115W, strain asf1, active compounds read low 1.01 | locus YJL129C, strain trk1, active compounds read low 1.11 | locus YJL134W, strain LCB3, active compounds read low 0.992 | locus YJL154C, strain vps35, active compounds read low 1.02 | locus YJL164C, strain tpk1, active compounds read low 1.02 | locus YJL166W, strain qcr8, active compounds read low 1.02 | locus YJL168C, strain set2, active compounds read low 0.993 | locus YJL187C, strain SWE1 (second series), active compounds read low 0.957 | locus YJL187C, strain SWE1, active compounds read low 1.01 | locus YJR043C, strain POL32, active compounds read low 1.02 | locus YJR066W, strain TOR1, active compounds read low 0.937
active: locus YBR021W, strain FUR4, active compounds read low 0.818 | locus YDR137W, strain rgp1, active compounds read low 1.22 [resistant]
